Test results reported in PubChem BioAssay.
For part of these data: Potency and affinity values are given separately. Active and inactive are the calls of the source.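 How the source made its calls, unless noted: active means membrane potential signal rise above negative control mean plus 3 SD in both duplicates, also active in the earlier TRPC4 screen; inactive means the rest.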

Experiments:
[1] = test system: TRPC4 beta (transient receptor potential cation channel C4), mouse; experiment: activators of mouse TRPC4 channel, confirmation, cell-based, Fluo4 calcium, HEK293 TRPC4beta/mu-opioid, duplicates, 10 µM (AID 2426;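 active means fluorescence ratio normalized to control raised more than 50% in primary screen plus both repeat runs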); settings: Fluo4 calcium fluorescence, at 10 µM; hits give high values
[2] = test system: transient receptor potential cation channel C4 beta (TRPC4), mouse; experiment: activators of mouse TRPC4 channel, confirmation, cell-based, second round, Fluo4, HEK293 TRPC4beta/mu-opioid, 1 µM (AID 2461;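 active means primary screen active and over 50% activation in each of two duplicate runs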); settings: Fluo4 calcium fluorescence, at 1 µM; hits give high values
[3] = test system: TRPC4 (transient receptor potential cation channel C4 beta), mouse; experiment: positive allosteric modulators of mouse TRPC4, confirmation, cell-based, second round, Fluo-4, HEK293 TRPC4beta/mu-opioid, 1 µM (AID 2554;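 active means primary screen hit whose fluorescence ratio, in both repeats, exceeds the weak agonist control mean by 3 SD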); settings: DAMGO EC20, Fluo-4 calcium flux, at 1 µM; hits give high values
[4] = test system: TRPC4 beta (transient receptor potential cation channel C4), mouse; experiment: positive allosteric modulators of mouse TRPC4, confirmation, cell-based, Fluo-4, HEK293 TRPC4beta/mu-opioid (AID 2555;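 active means primary screen hit whose calcium fluorescence ratio, in both repeats, exceeds the weak agonist control mean by 3 SD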); settings: DAMGO EC20, Fluo-4 calcium flux, at 10 µM; hits give high values
[5] = target: Short transient receptor potential channel 4 (Mus musculus) (UniProt Q9QUQ5); experiment: inhibitors of mouse TRPC4 channel, confirmation, cell-based, Fluo4, HEK293 TRPC4beta/mu-opioid (AID 2636;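 active means calcium signal cut by more than 3 SD below the full-agonist control yet still positive, in both repeats and the earlier primary screen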); settings: DAMGO, Fluo4 calcium flux, at 10 µM; hits give high values
Short transient receptor potential channel 4 (Mus musculus), sequence (Q9QUQ5 whole entry, looked up): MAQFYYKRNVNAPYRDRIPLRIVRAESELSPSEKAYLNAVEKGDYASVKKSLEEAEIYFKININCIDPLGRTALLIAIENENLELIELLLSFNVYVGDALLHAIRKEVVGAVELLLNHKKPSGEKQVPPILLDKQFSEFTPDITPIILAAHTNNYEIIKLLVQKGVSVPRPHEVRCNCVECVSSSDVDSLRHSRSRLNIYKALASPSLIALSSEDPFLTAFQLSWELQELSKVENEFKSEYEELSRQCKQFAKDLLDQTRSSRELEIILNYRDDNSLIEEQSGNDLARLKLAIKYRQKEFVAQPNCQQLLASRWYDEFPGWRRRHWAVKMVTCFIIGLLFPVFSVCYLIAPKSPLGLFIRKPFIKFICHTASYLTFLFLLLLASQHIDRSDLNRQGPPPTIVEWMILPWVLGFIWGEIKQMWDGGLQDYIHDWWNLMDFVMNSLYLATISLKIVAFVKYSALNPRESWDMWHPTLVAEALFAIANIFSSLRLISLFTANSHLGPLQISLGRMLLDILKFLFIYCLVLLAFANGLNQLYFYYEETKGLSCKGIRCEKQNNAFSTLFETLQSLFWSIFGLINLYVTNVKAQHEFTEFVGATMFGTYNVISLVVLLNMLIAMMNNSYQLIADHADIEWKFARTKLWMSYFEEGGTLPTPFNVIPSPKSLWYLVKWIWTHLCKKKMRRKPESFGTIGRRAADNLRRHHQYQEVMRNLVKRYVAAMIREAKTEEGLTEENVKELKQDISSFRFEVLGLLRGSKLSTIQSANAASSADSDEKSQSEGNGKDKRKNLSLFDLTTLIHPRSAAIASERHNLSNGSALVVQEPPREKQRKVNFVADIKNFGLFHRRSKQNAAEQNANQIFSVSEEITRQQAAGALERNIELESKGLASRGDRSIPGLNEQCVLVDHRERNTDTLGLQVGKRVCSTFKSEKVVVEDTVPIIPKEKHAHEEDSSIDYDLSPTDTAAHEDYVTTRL

[6] = target: Short transient receptor potential channel 4 (Mus musculus) (UniProt Q9QUQ5); experiment: inhibitors of mouse TRPC4 channel, confirmation, cell-based, second round, Fluo4, HEK293 TRPC4beta/mu-opioid, 1 µM (AID 2637;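 active means calcium signal ratio cut to more than 3 SD under the fully stimulated control mean yet still positive, in both repeats and the primary screen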); settings: Fluo4 calcium flux, DAMGO, at 1 µM; hits give high values
[7] = target: Short transient receptor potential channel 4 (Mus musculus) (UniProt Q9QUQ5); experiment: mouse TRPC4 channel activators, dose response, cell-based, HEK293 TRPC4/mu-opioid, Fluo-4 calcium (AID 434937;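 active means primary screen activator hit with a dose response curve and TRPC4 channel activation at any tested dose; inactive means no activation, no dose response, or not a primary hit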)
[8] = target: Short transient receptor potential channel 4 (Mus musculus) (UniProt Q9QUQ5); experiment: TRPC4 positive allosteric modulators, dose response, cell-based, HEK293 TRPC4/mu-opioid, Fluo-4 calcium, EC20 DAMGO (AID 434941;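 active means earlier screen potentiator hit that boosts the TRPC4 ion channel at some dose, with a dose response; inactive means no potentiation, no dose response, or not a prior hit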;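 further: calcium entry triggered by an EC20 dose of DAMGO at the co-expressed mu-opioid receptor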)
[9] = target: Short transient receptor potential channel 4 (Mus musculus) (UniProt Q9QUQ5); experiment: mouse TRPC4 channel inhibitors, dose response, cell-based, HEK293 TRPC4/mu-opioid, Fluo-4 calcium (AID 434942;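 active means primary screen inhibitor hit that blocks the TRPC4 channel at some tested dose, yielding a dose curve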)
[10] = target: Short transient receptor potential channel 6 (Mus musculus) (UniProt Q61143); experiment: inhibition of mouse TRPC6 channel, confirmation, selectivity assay for TRPC4 inhibitor project, cell-based, HEK293, membrane potential dye, duplicate (AID 434948;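 active means active in primary screen and both duplicates, each dropping signal beyond three positive-control SD with fluorescence still positive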); settings: HEK293 TRPC6, membrane potential dye fluorescence, at 10 µM, stimulated with maximal-effect acetylcholine; hits give high values
Short transient receptor potential channel 6 (Mus musculus), sequence (Q61143 whole entry, looked up): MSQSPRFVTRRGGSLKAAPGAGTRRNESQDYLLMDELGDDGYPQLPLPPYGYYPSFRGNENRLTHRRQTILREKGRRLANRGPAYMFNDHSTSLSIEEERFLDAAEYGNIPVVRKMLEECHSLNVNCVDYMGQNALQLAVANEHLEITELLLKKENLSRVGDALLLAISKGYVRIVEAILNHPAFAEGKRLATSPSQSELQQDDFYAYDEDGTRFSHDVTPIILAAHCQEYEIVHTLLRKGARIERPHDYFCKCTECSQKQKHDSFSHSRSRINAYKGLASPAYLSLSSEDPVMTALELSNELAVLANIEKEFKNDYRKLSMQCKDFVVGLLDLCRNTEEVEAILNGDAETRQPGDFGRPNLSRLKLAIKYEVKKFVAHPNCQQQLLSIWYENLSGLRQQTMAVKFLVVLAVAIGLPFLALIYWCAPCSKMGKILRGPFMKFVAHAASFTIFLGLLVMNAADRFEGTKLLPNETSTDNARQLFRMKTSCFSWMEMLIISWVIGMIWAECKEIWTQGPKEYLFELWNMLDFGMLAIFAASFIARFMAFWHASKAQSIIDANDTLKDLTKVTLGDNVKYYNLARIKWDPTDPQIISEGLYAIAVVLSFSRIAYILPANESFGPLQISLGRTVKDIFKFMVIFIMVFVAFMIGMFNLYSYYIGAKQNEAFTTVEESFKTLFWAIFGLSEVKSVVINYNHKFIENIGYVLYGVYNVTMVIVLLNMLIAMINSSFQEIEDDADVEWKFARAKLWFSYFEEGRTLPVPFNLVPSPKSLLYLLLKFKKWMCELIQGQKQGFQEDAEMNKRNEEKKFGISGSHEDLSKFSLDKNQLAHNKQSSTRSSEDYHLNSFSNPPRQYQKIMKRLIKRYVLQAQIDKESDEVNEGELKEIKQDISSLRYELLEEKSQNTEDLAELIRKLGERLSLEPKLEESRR

[11] = target: Short transient receptor potential channel 6 (Mus musculus) (UniProt Q61143); experiment: activation of mouse TRPC6 channel, confirmation, selectivity assay for TRPC4 activator project, cell-based, HEK293, membrane potential dye, duplicate (AID 434950); settings: HEK293 TRPC6, membrane potential fluorescence, at 10 µM; hits give high values;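 on activation: 0% = buffer only wells and 100% = acetylcholine maximal-effect wells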
[12] = target: Short transient receptor potential channel 6 (Mus musculus) (UniProt Q61143); experiment: TRPC6 potentiation by TRPC4 potentiator hits, confirmation, selectivity assay for TRPC4 potentiator project, HEK293 cells, membrane potential dye, duplicate (AID 434952;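 active means compound raising the membrane signal above positive-control mean plus 3 SD in both repeats, and a primary screen hit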); settings: HEK293 TRPC6, membrane potential dye fluorescence, at 10 µM, maximal acetylcholine added after compound; hits give high values
[13] = target: Short transient receptor potential channel 4 (Mus musculus) (UniProt Q9QUQ5); experiment: calcium flux activators in TRPC4/5HT1a cells, counter-screen for TRPC4 activator project, cell-based, second counter screen, HEK293 TRPC4/5HT1a, Fluo-4 (AID 434977;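 active means calcium signal rise above buffer-control mean plus 5 SD in both duplicates, and also a hit in the primary screen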); settings: Fluo-4 calcium flux, at 10 µM; hits give high values
[14] = calcium flux inhibitors in TRPC4/5HT1a cells, confirmation, counter-screen for TRPC4 inhibitor project, cell-based, second counter screen, HEK293 TRPC4/5HT1a, Fluo-4 (AID 434978;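 active means primary screen active whose calcium signal fell more than 3 SD beyond the full-serotonin control mean in both duplicate plates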;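 on outcome: serotonin given first at submaximal then at maximal dose after compound preincubation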); settings: Fluo-4 calcium flux, at 10 µM, serotonin added to trigger calcium flux; hits give high values
[15] = test system: TRPC4 (mouse), co-expressed with 5HT1a in HEK293; experiment: calcium flux potentiators in TRPC4/5HT1a cells, confirmation, counter-screen for TRPC4 potentiator project, cell-based, second counter screen, HEK293 TRPC4/5HT1a, Fluo-4 (AID 434979;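 active means signal rise over 3 SD above mean of control wells given weak agonist, in both repeats and first screen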); settings: Fluo-4 calcium flux, at 10 µM, serotonin added at its EC20 dose; hits give high values
[16] = calcium flux activation in mu-opioid HEK293 cells, confirmation, counter-screen for TRPC4 activator project, cell-based, HEK293 mu-opioid receptor line (AID 449723;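 active means hit in primary screen, with calcium signal over 5 SD above buffer well mean in both duplicates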;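 further: counter screen cells carry the mu-opioid receptor alone and lack TRPC4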); settings: Fluo-4 calcium fluorescence, at 10 µM; hits give high values
[17] = calcium flux enhancement in mu-opioid HEK293 cells, confirmation, counter-screen for TRPC4 allosteric potentiator project, cell-based, HEK293 mu-opioid receptor line (AID 449724;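 active means calcium signal rise more than 3 SD above the low-dose agonist control mean, in both duplicate plates and the primary screen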); settings: Fluo-4 calcium flux, at 10 µM, compound added before EC20 DAMGO stimulus; hits give high values

Cc1cc(C)cc(NC(=O)c2nnn(Cc3cc(C)ccc3C)c2N)c1
active: potentiation [4] 16% | potentiation [15] 27.4%
inactive: outcome [1] | outcome [2] | outcome [3] | outcome [5] | outcome [6] | outcome [7] | outcome [8] | outcome [9] | outcome [10] | outcome [11] | outcome [12] | outcome [13] | outcome [14] | outcome [16] | outcome [17]

OCCNc1nc(Nc2ccccc2)nc2ccccc12
inactive: outcome [1] | outcome [2] | outcome [3] | outcome [4] | outcome [5] | outcome [6] | outcome [7] | outcome [8] | outcome [9] | outcome [10] | outcome [11] | outcome [12] | outcome [13] | outcome [14] | outcome [15] | outcome [16] | outcome [17]

COc1cccc(OCCOCCNCCO)c1
active: activation [11] 33.5%
inactive: outcome [1] | outcome [2] | outcome [3] | outcome [4] | outcome [5] | outcome [6] | outcome [7] | outcome [8] | outcome [9] | outcome [10] | outcome [12] | outcome [13] | outcome [14] | outcome [15] | outcome [16] | outcome [17]

O=C(COc1ccc(Br)cc1Cl)c1ccc[nH]1
active: inhibition [5] 89% | inhibition [14] 43.7%
inactive: outcome [1] | outcome [2] | outcome [3] | outcome [4] | outcome [6] | outcome [7] | outcome [8] | outcome [9] | outcome [10] | outcome [11] | outcome [12] | outcome [13] | outcome [15] | outcome [16] | outcome [17]

Cc1cc2oc(C(=O)N(Cc3cccs3)C3CCS(=O)(=O)C3)cc(=O)c2cc1Cl (stereo not given)
active: potentiation [4] 40% | potentiation [15] 66.3%
inactive: outcome [1] | outcome [2] | outcome [3] | outcome [5] | outcome [6] | outcome [7] | outcome [8] | outcome [9] | outcome [10] | outcome [11] | outcome [12] | outcome [13] | outcome [14] | outcome [16] | outcome [17]

CCOC(=O)C1=C(CNCCc2ccc(Cl)cc2)NC(=O)NC1c1cccc([N+](=O)[O-])c1 (stereo not given)
inactive: outcome [1] | outcome [2] | outcome [3] | outcome [4] | outcome [5] | outcome [6] | outcome [7] | outcome [8] | outcome [9] | outcome [10] | outcome [11] | outcome [12] | outcome [13] | outcome [14] | outcome [15] | outcome [16] | outcome [17]

CCCCCCc1cc2cc(-c3nnc(-c4ccccc4O)o3)c(=O)oc2cc1O
active: potentiation [4] 15% | potentiation [15] 35.3% | activation [17] 1460%
inactive: outcome [1] | outcome [2] | outcome [3] | outcome [5] | outcome [6] | outcome [7] | outcome [8] | outcome [9] | outcome [10] | outcome [11] | outcome [12] | outcome [13] | outcome [14] | outcome [16]

N=c1c(C(=O)NCC2CCCO2)cc2c(=O)n3ccccc3nc2n1Cc1ccc(Cl)cc1 (stereo not given)
active: potentiation [4] 57% | potentiation [15] 61%
inactive: outcome [1] | outcome [2] | outcome [3] | outcome [5] | outcome [6] | outcome [7] | outcome [8] | outcome [9] | outcome [10] | outcome [11] | outcome [12] | outcome [13] | outcome [14] | outcome [16] | outcome [17]

CCOc1ccc(N=CNc2ccc(OCC)cc2)cc1
inactive: outcome [1] | outcome [2] | outcome [4] | outcome [5] | outcome [6] | outcome [7] | outcome [8] | outcome [9] | outcome [10] | outcome [11] | outcome [12] | outcome [13] | outcome [14] | outcome [16] | outcome [17]
active: potentiation [3] 18% | potentiation [15] 23%

COc1ccc(/C=N/NC(=O)c2ccc(F)cc2)cc1CN1CCc2cc(OC)c(OC)cc2C1C (stereo not given)
inactive: outcome [1] | outcome [2] | outcome [3] | outcome [4] | outcome [6] | outcome [7] | outcome [8] | outcome [9] | outcome [10] | outcome [11] | outcome [12] | outcome [13] | outcome [14] | outcome [15] | outcome [16] | outcome [17]
active: inhibition [5] 86%

O=C(COC(=O)CSc1ccc([N+](=O)[O-])cc1)NCCCc1ccccc1
inactive: outcome [1] | outcome [2] | outcome [3] | outcome [4] | outcome [5] | outcome [6] | outcome [7] | outcome [8] | outcome [9] | outcome [10] | outcome [11] | outcome [12] | outcome [13] | outcome [14] | outcome [15] | outcome [16] | outcome [17]

CC(C)(C)c1ccc(-c2nc3cc(N)ccc3o2)cc1
inactive: outcome [1] | outcome [2] | outcome [3] | outcome [4] | outcome [5] | outcome [6] | outcome [7] | outcome [8] | outcome [9] | outcome [10] | outcome [11] | outcome [12] | outcome [13] | outcome [14] | outcome [15] | outcome [16] | outcome [17]

COc1ccc(/C=C(\C#N)C(=O)N2CCOCC2)cc1Br
active: potentiation [4] 17% | potentiation [15] 20.4%
inactive: outcome [1] | outcome [2] | outcome [3] | outcome [5] | outcome [6] | outcome [7] | outcome [8] | outcome [9] | outcome [10] | outcome [11] | outcome [12] | outcome [13] | outcome [14] | outcome [16] | outcome [17]

Cc1ccc(NS(=O)(=O)c2cc(N)ccc2Cl)c(C)c1
inactive: outcome [1] | outcome [2] | outcome [3] | outcome [4] | outcome [5] | outcome [6] | outcome [7] | outcome [8] | outcome [9] | outcome [10] | outcome [11] | outcome [12] | outcome [13] | outcome [14] | outcome [15] | outcome [16] | outcome [17]

Cc1ccc(S(=O)(=O)NC(C(=O)Oc2cc3oc(=O)cc(C)c3cc2Cl)C(C)C)cc1 (stereo not given)
inactive: outcome [1] | outcome [2] | outcome [3] | outcome [4] | outcome [5] | outcome [6] | outcome [7] | outcome [8] | outcome [9] | outcome [10] | outcome [11] | outcome [12] | outcome [13] | outcome [14] | outcome [15] | outcome [16] | outcome [17]
